Experimental data from PubChem BioAssay AID1159580 (chemical genetic matrix, 2015).
Out of some 5,500 compounds screened, about 2,000 (36%) were called active. Not shown: some 18% with an inconclusive outcome. No stated cut-off is given here; in the data, active means normalized growth mostly below about 0.91 (no sharp cut-off); inconclusive means no clear call, values can overlap the other calls; inactive means mostly above about 0.92. The list shows a part of the results.

Test: chemical genetic growth profiling, strain panel (AID 1159580);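 further: tested at 20 µM; growth read once vehicle control cultures reached saturation at 30 °C; 1 = growth at the plate median or of vehicle wells; lower values mean less growth of the strain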
Details: growth OD

Measured: normalized growth

CC(=O)N[C@@H](CS)C(=O)O
inactive: S. cerevisiae deletion strains, locus YAL013W, strain DEP1, active compounds read low 1 | S. cerevisiae deletion strains, locus YAL021C, strain ccr4, active compounds read low 1.02 | S. cerevisiae deletion strains, locus YAL026C, strain drs2, active compounds read low 1 | S. cerevisiae deletion strains, locus YAL030W, strain snc1, active compounds read low 0.995 | S. cerevisiae deletion strains, locus YBL061C, strain skt5, active compounds read low 1.01 | S. cerevisiae deletion strains, locus YBR009C, strain hhf1, active compounds read low 1 | S. cerevisiae deletion strains, locus YBR021W, strain FUR4, active compounds read low 0.989 | S. cerevisiae deletion strains, locus YBR023C, strain chs3, active compounds read low 0.994 | S. cerevisiae deletion strains, locus YBR171W, strain sec66, active compounds read low 0.991 | S. cerevisiae deletion strains, locus YBR229C, strain ROT2, active compounds read low 1.01 | S. cerevisiae deletion strains, locus YBR231C, strain swc5, active compounds read low 1.01 | S. cerevisiae deletion strains, locus YBR279W, strain paf1, active compounds read low 1.01 | S. cerevisiae deletion strains, locus YCL011C, strain gbp2, active compounds read low 0.997 | S. cerevisiae deletion strains, locus YCL016C, strain dcc1, active compounds read low 0.998 | S. cerevisiae deletion strains, locus YCL029C, strain bik1, active compounds read low 1.03 | S. cerevisiae deletion strains, locus YCL061C, strain MRC1, active compounds read low 0.995 | S. cerevisiae deletion strains, locus YCL069W, strain vba3, active compounds read low 1.01 | S. cerevisiae deletion strains, locus YCR088W, strain abp1, active compounds read low 1 | S. cerevisiae deletion strains, locus YDL005C, strain med2, active compounds read low 0.992 | S. cerevisiae deletion strains, locus YDL035C, strain GPR1, active compounds read low 1 | S. cerevisiae deletion strains, locus YDL040C, strain nat1, active compounds read low 1.01 | S. cerevisiae deletion strains, locus YDL074C, strain BRE1, active compounds read low 1.01 | S. cerevisiae deletion strains, locus YDL101C, strain DUN1, active compounds read low 1.01 | S. cerevisiae deletion strains, locus YDL134C, strain PPH21, active compounds read low 0.997 | S. cerevisiae deletion strains, locus YDL185W, strain tfp1, active compounds read low 1.02 | S. cerevisiae deletion strains, locus YDL192W, strain arf1, active compounds read low 1.01 | S. cerevisiae deletion strains, locus YDR001C, strain nth1, active compounds read low 0.997 | S. cerevisiae deletion strains, locus YDR069C, strain doa4, active compounds read low 1.01 | S. cerevisiae deletion strains, locus YDR101C, strain arx1, active compounds read low 1.01 | S. cerevisiae deletion strains, locus YDR137W, strain rgp1, active compounds read low 1.02 | S. cerevisiae deletion strains, locus YDR159W, strain sac3, active compounds read low 1.01 | S. cerevisiae deletion strains, locus YDR162C, strain NBP2, active compounds read low 1.02 | S. cerevisiae deletion strains, locus YDR195W, strain ref2 0.985 | S. cerevisiae deletion strains, locus YDR297W, strain sur2, active compounds read low 0.99 | S. cerevisiae deletion strains, locus YDR318W, strain mcm21, active compounds read low 1.02 | S. cerevisiae deletion strains, locus YDR334W, strain swr1, active compounds read low 1 | S. cerevisiae deletion strains, locus YDR335W, strain msn5, active compounds read low 1.01 | S. cerevisiae deletion strains, locus YDR388W, active compounds read low 1.02 | S. cerevisiae deletion strains, locus YDR392W, strain spt3, active compounds read low 1.02 | S. cerevisiae deletion strains, locus YDR502C, strain sam2, active compounds read low 1.01 | S. cerevisiae deletion strains, locus YEL003W, strain gim4, active compounds read low 1.01 | S. cerevisiae deletion strains, locus YEL037C, strain rad23, active compounds read low 1 | S. cerevisiae deletion strains, locus YEL061C, strain CIN8 (second series), active compounds read low 0.988 | S. cerevisiae deletion strains, locus YEL061C, strain CIN8, active compounds read low 1.01 | S. cerevisiae deletion strains, locus YER015W, strain faa2, active compounds read low 1 | S. cerevisiae deletion strains, locus YER016W, strain bim1, active compounds read low 0.995 | S. cerevisiae deletion strains, locus YER110C, active compounds read low 1.03 | S. cerevisiae deletion strains, locus YER111C, strain swi4, active compounds read low 0.989 | S. cerevisiae deletion strains, locus YER155C, strain BEM2 (second series), active compounds read low 1.01 | S. cerevisiae deletion strains, locus YER155C, strain BEM2, active compounds read low 1.01 | S. cerevisiae deletion strains, locus YER167W, strain BCK2, active compounds read low 1.01 | S. cerevisiae deletion strains, locus YFR010W, strain ubp6, active compounds read low 0.983 | S. cerevisiae deletion strains, locus YGL078C, strain dbp3, active compounds read low 1.01 | S. cerevisiae deletion strains, locus YGL086W, strain mad1, active compounds read low 1.01 | S. cerevisiae deletion strains, locus YGL167C, strain pmr1, active compounds read low 0.995 | S. cerevisiae deletion strains, locus YGL173C, strain kem1, active compounds read low 1 | S. cerevisiae deletion strains, locus YGL227W, strain vid30, active compounds read low 1 | S. cerevisiae deletion strains, locus YGL240W, strain doc1, active compounds read low 0.964 | S. cerevisiae deletion strains, locus YGL248W, strain PDE1, active compounds read low 1.02 | S. cerevisiae deletion strains, locus YGL253W, strain hxk2, active compounds read low 1.02 | S. cerevisiae deletion strains, locus YGR135W, strain pre9, active compounds read low 1.02 | S. cerevisiae deletion strains, locus YGR252W, strain gcn5, active compounds read low 0.999 | S. cerevisiae deletion strains, locus YHR013C, strain ard1, active compounds read low 1.02 | S. cerevisiae deletion strains, locus YHR027C, strain rpn1, active compounds read low 1.01 | S. cerevisiae deletion strains, locus YHR030C, strain SLT2, active compounds read low 1.01 | S. cerevisiae deletion strains, locus YHR079C, strain IRE1 (second series), active compounds read low 1.03 | S. cerevisiae deletion strains, locus YHR094C, strain hxt1, active compounds read low 1.01 | S. cerevisiae deletion strains, locus YHR129C, strain ARP1, active compounds read low 1.01 | S. cerevisiae deletion strains, locus YHR142W, strain chs7, active compounds read low 1.02 | S. cerevisiae deletion strains, locus YHR200W, strain rpn10, active compounds read low 1.02 | S. cerevisiae deletion strains, locus YIL066C, strain RNR3, active compounds read low 1.02 | S. cerevisiae deletion strains, locus YIL073C, strain SPO22, active compounds read low 1.07 | S. cerevisiae deletion strains, locus YIL125W, strain kgd1, active compounds read low 1.02 | S. cerevisiae deletion strains, locus YIR030C, strain dcg1, active compounds read low 1.01 | S. cerevisiae deletion strains, locus YJL092W, strain hpr5, active compounds read low 1.02 | S. cerevisiae deletion strains, locus YJL095W, strain BCK1 (second series), active compounds read low 1.01 | S. cerevisiae deletion strains, locus YJL095W, strain BCK1, active compounds read low 1.01 | S. cerevisiae deletion strains, locus YJL115W, strain asf1, active compounds read low 0.991 | S. cerevisiae deletion strains, locus YJL129C, strain trk1, active compounds read low 1 | S. cerevisiae deletion strains, locus YJL134W, strain LCB3, active compounds read low 1.01 | S. cerevisiae deletion strains, locus YJL154C, strain vps35, active compounds read low 1.01 | S. cerevisiae deletion strains, locus YJL164C, strain tpk1, active compounds read low 1 | S. cerevisiae deletion strains, locus YJL166W, strain qcr8, active compounds read low 0.985 | S. cerevisiae deletion strains, locus YJL168C, strain set2, active compounds read low 1.01 | S. cerevisiae deletion strains, locus YJL187C, strain SWE1 (second series), active compounds read low 1.03 | S. cerevisiae deletion strains, locus YJR043C, strain POL32, active compounds read low 1 | S. cerevisiae deletion strains, locus YKL009W, strain mrt4, active compounds read low 1.04 | S. cerevisiae deletion strains, locus YKL068W, active compounds read low 1.01 | S. cerevisiae deletion strains, locus YKL085W, strain MDH1 (second series), active compounds read low 1 | S. cerevisiae deletion strains, locus YKL085W, strain MDH1, active compounds read low 1 | S. cerevisiae deletion strains, locus YKL160W, strain elf1, active compounds read low 0.998 | S. cerevisiae deletion strains, locus YKR001C, strain vps1, active compounds read low 1.01 | S. cerevisiae deletion strains, locus YKR026C, strain gcn3, active compounds read low 0.991 | S. cerevisiae deletion strains, locus YKR091W, strain srl3, active compounds read low 1.01 | S. cerevisiae deletion strains, locus YLL001W, strain dnm1, active compounds read low 0.994 | S. cerevisiae deletion strains, locus YLL026W, active compounds read low 1.01 | S. cerevisiae deletion strains, locus YLL041C, strain sdh2, active compounds read low 1.01 | S. cerevisiae deletion strains, locus YLR027C, strain aat2, active compounds read low 1.01 | S. cerevisiae deletion strains, locus YLR039C, strain RIC1, active compounds read low 1.02 | S. cerevisiae deletion strains, locus YLR058C, strain SHM2, active compounds read low 1.02 | S. cerevisiae deletion strains, locus YLR102C, strain apc9, active compounds read low 1.02 | S. cerevisiae deletion strains, locus YLR221C, strain rsa3, active compounds read low 1 | S. cerevisiae deletion strains, locus YLR258W, strain gsy2, active compounds read low 1.01 | S. cerevisiae deletion strains, locus YLR262C, strain YPT6 (second series), active compounds read low 1 | S. cerevisiae deletion strains, locus YLR262C, strain YPT6, active compounds read low 1.08 | S. cerevisiae deletion strains, locus YLR268W, strain sec22, active compounds read low 1.02 | S. cerevisiae deletion strains, locus YLR320W, strain mms22, active compounds read low 1.01 | S. cerevisiae deletion strains, locus YLR330W, strain CHS5, active compounds read low 1.01 | S. cerevisiae deletion strains, locus YLR342W, strain FKS1 (second series), active compounds read low 0.995 | S. cerevisiae deletion strains, locus YLR342W, strain FKS1, active compounds read low 1.01 | S. cerevisiae deletion strains, locus YLR357W, strain rsc2, active compounds read low 0.989 | S. cerevisiae deletion strains, locus YLR370C, strain arc18, active compounds read low 1.01 | S. cerevisiae deletion strains, locus YLR371W, strain rom2, active compounds read low 1.03 | S. cerevisiae deletion strains, locus YLR384C, strain iki3, active compounds read low 1.01 | S. cerevisiae deletion strains, locus YLR418C, strain cdc73, active compounds read low 1.05 | S. cerevisiae deletion strains, locus YML016C, strain PPZ1, active compounds read low 1.01 | S. cerevisiae deletion strains, locus YML032C, strain rad52, active compounds read low 1.01 | S. cerevisiae deletion strains, locus YML120C, strain ndi1, active compounds read low 0.999 | S. cerevisiae deletion strains, locus YML124C, strain tub3, active compounds read low 1.04 | S. cerevisiae deletion strains, locus YMR058W, strain fet3, active compounds read low 0.998 | S. cerevisiae deletion strains, locus YMR078C, strain ctf18, active compounds read low 1.03 | S. cerevisiae deletion strains, locus YMR125W, strain sto1, active compounds read low 1.01 | S. cerevisiae deletion strains, locus YMR129W, active compounds read low 0.984 | S. cerevisiae deletion strains, locus YMR205C, strain PFK2, active compounds read low 0.995 | S. cerevisiae deletion strains, locus YMR223W, strain ubp8, active compounds read low 1.02 | S. cerevisiae deletion strains, locus YMR231W, strain pep5, active compounds read low 1 | S. cerevisiae deletion strains, locus YMR263W, strain SAP30, active compounds read low 1.01 | S. cerevisiae deletion strains, locus YMR307W, strain GAS1, active compounds read low 1.04 | S. cerevisiae deletion strains, locus YNL067W, strain RPL9B, active compounds read low 1.03 | S. cerevisiae deletion strains, locus YNL071W, strain lat1, active compounds read low 1.02 | S. cerevisiae deletion strains, locus YNL128W, strain TEP1, active compounds read low 1.03 | S. cerevisiae deletion strains, locus YNL153C, strain GIM3, active compounds read low 1.02 | S. cerevisiae deletion strains, locus YNL209W, strain ssb2, active compounds read low 1 | S. cerevisiae deletion strains, locus YNL233W, strain BNI4, active compounds read low 1.01 | S. cerevisiae deletion strains, locus YNL248C, strain rpa49, active compounds read low 1.08 | S. cerevisiae deletion strains, locus YNL250W, strain rad50, active compounds read low 1.01 | S. cerevisiae deletion strains, locus YNL271C, strain bni1, active compounds read low 1.03 | S. cerevisiae deletion strains, locus YNL298W, strain CLA4, active compounds read low 1.02 | S. cerevisiae deletion strains, locus YNL307C, strain MCK1, active compounds read low 1.02 | S. cerevisiae deletion strains, locus YNL322C, strain KRE1 (second series), active compounds read low 0.999 | S. cerevisiae deletion strains, locus YNR049C, strain mso1, active compounds read low 1 | S. cerevisiae deletion strains, locus YNR052C, strain pop2, active compounds read low 1.03 | S. cerevisiae deletion strains, locus YOL006C, strain TOP1, active compounds read low 0.995 | S. cerevisiae deletion strains, locus YOL012C, strain htz1 0.978 | S. cerevisiae deletion strains, locus YOL147C, strain pex11, active compounds read low 1.02 | S. cerevisiae deletion strains, locus YOR001W, strain rrp6, active compounds read low 1.02 | S. cerevisiae deletion strains, locus YOR061W, strain CKA2, active compounds read low 1.02 | S. cerevisiae deletion strains, locus YOR069W, strain VPS5, active compounds read low 1.01 | S. cerevisiae deletion strains, locus YOR070C, strain gyp1, active compounds read low 1 | S. cerevisiae deletion strains, locus YOR080W, strain dia2, active compounds read low 0.984 | S. cerevisiae deletion strains, locus YOR083W, strain WHI5, active compounds read low 1 | S. cerevisiae deletion strains, locus YOR106W, strain vam3, active compounds read low 1.02 | S. cerevisiae deletion strains, locus YOR136W, strain idh2, active compounds read low 1.03 | S. cerevisiae deletion strains, locus YOR144C, strain elg1, active compounds read low 1.03 | S. cerevisiae deletion strains, locus YOR184W, strain ser1, active compounds read low 1.01 | S. cerevisiae deletion strains, locus YOR265W, strain rbl2, active compounds read low 1 | S. cerevisiae deletion strains, locus YOR270C, strain vph1, active compounds read low 1.04 | S. cerevisiae deletion strains, locus YOR290C, strain snf2, active compounds read low 0.994 | S. cerevisiae deletion strains, locus YOR316C, strain cot1, active compounds read low 1.02 | S. cerevisiae deletion strains, locus YPL051W, strain arl3, active compounds read low 1.01 | S. cerevisiae deletion strains, locus YPL078C, strain atp4, active compounds read low 0.992 | S. cerevisiae deletion strains, locus YPL106C, strain sse1, active compounds read low 0.988 | S. cerevisiae deletion strains, locus YPL240C, strain hsp82, active compounds read low 0.999 | S. cerevisiae deletion strains, locus YPR119W, strain clb2, active compounds read low 1.02 | S. cerevisiae deletion strains, locus YPR141C, strain kar3, active compounds read low 1.03 | S. cerevisiae deletion strains, locus YPR163C, strain tif3, active compounds read low 1.03 | S. cerevisiae deletion strains, locus YPR167C, strain met16, active compounds read low 1.06 | S. cerevisiae deletion strains, strain wtn01, active compounds read low 1.01 | S. cerevisiae strains, strain wild type, active compounds read low 1.01
